Test results from PubChem BioAssay (NCATS).
Inconclusive results are not listed. Activity calls are given as the source filed them. Unless noted, calls come from the whole dose curve; as a rule, active = well fitted curve in the direction sought with a large enough effect; inconclusive = small, poorly fitted or top-dose-only effect, or another doubt; inactive = no such curve, though single readings can be large; an effect the other way counts as inactive or inconclusive.

How the values were obtained:
[1] = molecular target: Rap guanine nucleotide exchange factor 3 (Homo sapiens) (UniProt O95398); test: Confirmatory qHTS for antagonist of cAMP-regulated guanine nucleotide exchange factor 3 (EPAC1) (AID 1645880); details: EPAC1 Rap1B-BODIPY-GDP exchange, fluorescence; activity, negative = inhibition: at 115 µM (top of the series); note: nearly all actives have a fitted effect of over 55% in size; note: potency is the fitted concentration of half-maximal effect;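 for activity, negative = inhibition: plate controls were DMSO only for no effect and full effect of the ATA control for full effect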
Sequence of Rap guanine nucleotide exchange factor 3 (Homo sapiens) (O95398 whole entry, looked up): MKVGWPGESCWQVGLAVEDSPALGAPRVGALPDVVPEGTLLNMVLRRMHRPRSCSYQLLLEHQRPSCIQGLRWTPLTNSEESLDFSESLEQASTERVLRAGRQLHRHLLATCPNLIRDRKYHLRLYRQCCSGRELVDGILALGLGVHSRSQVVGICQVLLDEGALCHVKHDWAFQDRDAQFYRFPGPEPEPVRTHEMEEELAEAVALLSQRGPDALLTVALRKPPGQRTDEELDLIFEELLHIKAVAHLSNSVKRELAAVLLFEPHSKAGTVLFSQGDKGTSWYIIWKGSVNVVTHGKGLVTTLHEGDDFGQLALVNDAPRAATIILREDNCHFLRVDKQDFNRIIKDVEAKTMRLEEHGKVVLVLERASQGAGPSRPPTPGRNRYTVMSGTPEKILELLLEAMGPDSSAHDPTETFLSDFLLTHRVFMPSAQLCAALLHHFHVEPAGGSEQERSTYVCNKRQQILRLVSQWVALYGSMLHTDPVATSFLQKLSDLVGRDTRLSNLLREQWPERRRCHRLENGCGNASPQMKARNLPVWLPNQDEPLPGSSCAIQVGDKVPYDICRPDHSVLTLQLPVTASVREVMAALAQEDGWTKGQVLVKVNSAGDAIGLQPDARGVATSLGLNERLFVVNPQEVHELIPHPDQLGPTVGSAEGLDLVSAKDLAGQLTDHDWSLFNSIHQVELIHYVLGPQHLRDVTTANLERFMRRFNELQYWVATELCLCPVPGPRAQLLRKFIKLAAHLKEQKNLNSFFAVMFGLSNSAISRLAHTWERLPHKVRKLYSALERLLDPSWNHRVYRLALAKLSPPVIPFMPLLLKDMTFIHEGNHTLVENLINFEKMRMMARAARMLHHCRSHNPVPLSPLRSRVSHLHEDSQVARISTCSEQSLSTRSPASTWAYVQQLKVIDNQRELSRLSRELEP
Outline: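 Released BODIPY-GDP fluoresces less than Rap1-bound BODIPY-GDP; the signal is followed at 480/540 nm at 5-min intervals over 30 min, after 5 min at room temperature. Reactions contain 100 nM EPAC1, 250 nM RAP1B-BODIPY-GDP and 50 uM GDP; results are normalized to ATA and DMSO.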

[2] = molecular target: Rap guanine nucleotide exchange factor 3 (Homo sapiens) (UniProt O95398); test: Confirmatory qHTS for agonist of cAMP-regulated guanine nucleotide exchange factor 3 (EPAC1) (AID 1645881); note: nearly all actives have a fitted effect of over 75% in size; note: potency is the fitted concentration of half-maximal effect;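 for activation: EPAC1 catalysed release of BODIPY-GDP from Rap1B seen as fluorescence loss; 100% = effect of cAMP agonist control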
[3] = molecular target: Rap guanine nucleotide exchange factor 4 (Homo sapiens) (UniProt Q8WZA2); test: Confirmatory qHTS for agonist of cAMP-regulated guanine nucleotide exchange factor 4 (EPAC2) (AID 1645884);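 note: nucleotide exchange releases bodipy-GDP from Rap1 and this lowers its fluorescence; nearly all actives have a fitted effect of over 65% in size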; note: potency is the fitted concentration of half-maximal effect
Sequence of Rap guanine nucleotide exchange factor 4 (Homo sapiens) (Q8WZA2 whole entry, looked up): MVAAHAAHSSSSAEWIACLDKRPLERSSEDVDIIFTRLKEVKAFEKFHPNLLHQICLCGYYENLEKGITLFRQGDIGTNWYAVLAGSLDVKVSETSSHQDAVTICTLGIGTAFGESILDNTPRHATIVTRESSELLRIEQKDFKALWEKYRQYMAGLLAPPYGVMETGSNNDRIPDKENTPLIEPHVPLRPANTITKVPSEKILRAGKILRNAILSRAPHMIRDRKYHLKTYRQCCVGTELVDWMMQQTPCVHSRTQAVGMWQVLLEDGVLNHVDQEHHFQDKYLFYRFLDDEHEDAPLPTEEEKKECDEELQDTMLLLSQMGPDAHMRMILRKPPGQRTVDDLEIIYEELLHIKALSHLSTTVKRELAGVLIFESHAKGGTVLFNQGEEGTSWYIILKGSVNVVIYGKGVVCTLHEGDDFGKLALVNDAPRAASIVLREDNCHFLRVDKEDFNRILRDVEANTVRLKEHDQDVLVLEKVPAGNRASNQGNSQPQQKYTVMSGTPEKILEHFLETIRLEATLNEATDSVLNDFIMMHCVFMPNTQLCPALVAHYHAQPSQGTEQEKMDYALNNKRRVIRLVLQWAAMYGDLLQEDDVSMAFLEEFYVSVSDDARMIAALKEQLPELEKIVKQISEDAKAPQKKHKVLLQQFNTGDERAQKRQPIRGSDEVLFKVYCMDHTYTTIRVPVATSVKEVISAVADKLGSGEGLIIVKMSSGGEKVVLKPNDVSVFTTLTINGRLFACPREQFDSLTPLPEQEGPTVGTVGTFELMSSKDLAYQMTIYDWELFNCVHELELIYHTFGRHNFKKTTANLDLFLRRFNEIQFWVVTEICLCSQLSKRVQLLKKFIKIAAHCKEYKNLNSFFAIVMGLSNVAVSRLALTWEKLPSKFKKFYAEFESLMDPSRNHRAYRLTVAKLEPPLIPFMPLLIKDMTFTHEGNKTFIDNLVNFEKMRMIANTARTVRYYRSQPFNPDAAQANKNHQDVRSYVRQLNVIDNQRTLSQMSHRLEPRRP

[4] = molecular target: Rap guanine nucleotide exchange factor 3 (Homo sapiens) (UniProt O95398); test: Counterscreen qHTS for antagonist of cAMP-regulated guanine nucleotide exchange factor 3 (EPAC1) (AID 1645888); note: % of control where 0% means no effect
Outline: (§1)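 Rap1B–BODIPY-GDP (250 nM) with 50 uM GDP; compounds pin-transferred to 9.74 nM–152 uM final (activator) or from 7.32 nM upwards (inhibitor). Fluorescence Ex/Em 480/540 nm read at 5 and 30 min, then after adding cAMP or buffer, at room temperature.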

[5] = molecular target: Lysosomal acid glucosylceramidase (Homo sapiens) (UniProt P04062); test: Glucocerebrosidase-p2 (AID 348; in the data active = potency below about 10 µM; note: potency is the fitted concentration of half-maximal effect); details: purified GBA, blue fluorogenic substrate, 40 min
Sequence of Lysosomal acid glucosylceramidase (Homo sapiens) (P04062 whole entry, looked up): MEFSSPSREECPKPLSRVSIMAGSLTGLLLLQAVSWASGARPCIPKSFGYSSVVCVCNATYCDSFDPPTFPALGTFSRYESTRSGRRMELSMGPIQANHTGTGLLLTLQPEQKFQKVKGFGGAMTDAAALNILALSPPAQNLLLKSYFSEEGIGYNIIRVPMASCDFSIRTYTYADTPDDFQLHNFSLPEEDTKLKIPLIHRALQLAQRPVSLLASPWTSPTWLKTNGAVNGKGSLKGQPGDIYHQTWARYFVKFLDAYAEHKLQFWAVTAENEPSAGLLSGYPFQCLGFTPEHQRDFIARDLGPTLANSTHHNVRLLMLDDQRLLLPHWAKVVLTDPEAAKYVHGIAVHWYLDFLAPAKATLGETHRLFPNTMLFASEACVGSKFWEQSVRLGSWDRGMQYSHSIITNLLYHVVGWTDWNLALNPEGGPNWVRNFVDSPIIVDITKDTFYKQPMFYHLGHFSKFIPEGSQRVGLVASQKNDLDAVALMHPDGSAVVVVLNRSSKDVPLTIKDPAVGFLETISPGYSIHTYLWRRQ
Outline: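 Normal human glucocerebrosidase (0.2 nM) with blue fluorogenic substrate (80 uM final) in citrate/phosphate pH 5.9 with 10mM sodium taurocholate, 0.01% tween-20; 40 min RT, NaOH/glycine stop; fluorescence Ex 365/Em 440; AC50 from a titration from 0.6 nM upwards.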

[6] = AP1 Signaling Pathway (AID 357; active = well fitted curve in either direction with a large enough effect, not every such curve was filed as active;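 note: ME-180 reporter cells stimulated with EGF at its EC50 level; % is set by controls: 0 for no effect and ±100 for the full control effect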); details: ME-180 (cervical carcinoma) AP-1-bla reporter, EGF-induced, beta-lactamase ratio, 5 h; at 7.69 µM (top of the series) unless noted
Outline: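 Cells are seeded overnight, exposed to compound titrations and an EC50 level of EGF for 5 hours at 37 °C, then loaded with CCF4 dye for 2.5 hours. Beta-lactamase activity under the AP-1 element is read as a blue/green ratio.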

[7] = molecular target: Cytochrome P450 1A2 (Homo sapiens) (UniProt P05177); test: p450-cyp1a2 (AID 410; calls by dose curve; note: potency is the fitted concentration of half-maximal effect)
Sequence of Cytochrome P450 1A2 (Homo sapiens) (P05177 whole entry, looked up): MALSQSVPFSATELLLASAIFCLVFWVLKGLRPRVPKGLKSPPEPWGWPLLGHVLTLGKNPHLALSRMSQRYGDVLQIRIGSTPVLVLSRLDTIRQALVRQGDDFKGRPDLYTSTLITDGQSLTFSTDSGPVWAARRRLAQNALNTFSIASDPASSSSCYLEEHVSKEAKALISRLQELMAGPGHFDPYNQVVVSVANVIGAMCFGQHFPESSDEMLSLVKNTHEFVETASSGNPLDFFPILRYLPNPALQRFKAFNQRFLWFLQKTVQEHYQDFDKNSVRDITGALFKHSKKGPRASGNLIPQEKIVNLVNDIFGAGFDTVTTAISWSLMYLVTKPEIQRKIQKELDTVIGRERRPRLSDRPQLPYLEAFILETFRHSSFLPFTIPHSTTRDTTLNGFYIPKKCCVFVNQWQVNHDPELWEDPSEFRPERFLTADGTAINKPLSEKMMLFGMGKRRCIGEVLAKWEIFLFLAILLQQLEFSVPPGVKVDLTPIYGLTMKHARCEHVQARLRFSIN
Outline: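 20nM CYP1A2, 100uM Luciferin-ME (=Km), 100mM KPO4; cpd 10 min RT; +NADPH regen, 60 min RT; stop/detect 20 min; luminescence. Normalized to furafylline 57 uM = full inhibition.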

[8] = NFAT Signaling Pathway (AID 444; active = well fitted curve in either direction with a large enough effect, not every such curve was filed as active;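 note: carbachol stimulus at about its EC50 of 1 µM final; % is set by controls: 0 for no effect and ±100 for the full control effect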); details: Jurkat NFAT-bla M1, carbachol, beta-lactamase ratio, 5 h; at 7.69 µM (top of the series) unless noted
Outline: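 Jurkat cells with NFAT-driven β-lactamase reporter and co-expressed M1 receptor, stimulated with carbachol (final 1 uM, ~EC50), compound titration, 5 h at 37 °C. CCF4 loaded 1 h at RT; 460/530 nm ratio gave %activity and AC50.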

[9] = Stat Signaling Pathway (AID 446; active = well fitted curve in either direction with a large enough effect, not every such curve was filed as active;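 note: ME-180 cervical cancer cells given 40 pM IL-6 alongside compound; SIE-controlled beta-lactamase reporter measured as 460/530 nm FRET emission ratio; % is set by controls: 0 for no effect and ±100 for the full control effect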)
Outline: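 Normalization used AC90 stimulation (300 pM IL-6) and AC90 inhibition (125 nM pan-JAK inhibitor at 40 pM IL-6). The underlying signal is SIE-driven beta-lactamase in ME-180 cells after 5 h IL-6 exposure with compound.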

[10] = molecular target: Glucocorticoid receptor (Homo sapiens) (UniProt P04150); test: GR-EFC Redistribution (AID 451; calls by dose curve; note: potency is the fitted concentration of half-maximal effect); details: CHO-K1 GR-EFC translocation, beta-gal luminescence, 2 h
Sequence of Glucocorticoid receptor (Homo sapiens) (P04150 whole entry, looked up, the tested form may be a part): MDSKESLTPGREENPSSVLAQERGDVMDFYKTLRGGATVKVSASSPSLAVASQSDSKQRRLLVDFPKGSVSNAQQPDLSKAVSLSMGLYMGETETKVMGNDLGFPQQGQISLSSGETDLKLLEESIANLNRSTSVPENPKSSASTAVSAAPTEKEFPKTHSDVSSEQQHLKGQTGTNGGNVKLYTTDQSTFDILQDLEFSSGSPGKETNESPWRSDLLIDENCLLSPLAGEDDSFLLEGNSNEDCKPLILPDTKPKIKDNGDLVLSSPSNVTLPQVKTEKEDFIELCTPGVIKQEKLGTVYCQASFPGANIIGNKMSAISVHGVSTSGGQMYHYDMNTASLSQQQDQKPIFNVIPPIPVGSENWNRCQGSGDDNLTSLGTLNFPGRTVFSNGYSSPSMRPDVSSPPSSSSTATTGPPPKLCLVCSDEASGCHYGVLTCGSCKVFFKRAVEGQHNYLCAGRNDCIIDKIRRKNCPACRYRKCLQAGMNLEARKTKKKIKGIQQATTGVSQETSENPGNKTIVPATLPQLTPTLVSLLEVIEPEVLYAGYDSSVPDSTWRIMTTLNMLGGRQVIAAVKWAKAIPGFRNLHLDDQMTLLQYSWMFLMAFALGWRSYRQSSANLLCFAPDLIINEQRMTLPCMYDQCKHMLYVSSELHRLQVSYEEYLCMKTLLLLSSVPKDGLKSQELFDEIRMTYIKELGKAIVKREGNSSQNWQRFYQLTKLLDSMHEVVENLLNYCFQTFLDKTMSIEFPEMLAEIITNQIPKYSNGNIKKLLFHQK
Outline: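 CHO-K1 cells expressing nuclear EA and GR-ED fragments of b-gal; compounds titrated up to 46 uM final, 2 h at 37 C. GR nuclear translocation read as complemented b-gal luminescence after 1 h RT detection.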

[11] = molecular target: Mitogen-activated protein kinase 10 (Mus musculus) (UniProt Q61831); test: JNK3 AlphaScreen Assay (AID 530; active = well fitted curve in either direction with a large enough effect, not every such curve was filed as active;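 note: kinase came from lysate of stimulated human HepG2 cells; signal reports phosphorylation of biotinylated GST-cJun 1-79 at Ser73 with 10 µM ATP; % is set by controls: 0 for no effect and ±100 for the full control effect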)
Outline: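 HepG2 lysate (IL-1b/TNFa pre-activated) + biotin-GST-cJun 1-79 + anti-pSer73 cJun; cpd titration, 15 min RT; ATP 10 uM start; Tris pH 7.6, MgCl2, DTT, vanadate; beads in EDTA buffer; AlphaScreen.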

[12] = molecular target: Cytochrome P450 2C9 (Homo sapiens) (UniProt P11712); test: qHTS Assay for Inhibitors and Substrates of Cytochrome P450 2C9 (AID 883); note: potency is the fitted concentration of half-maximal effect; nearly all actives have a fitted effect of over 60% in size
Outline: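 10nM CYP2C9 + 100uM Luciferin-H (=KM), 25mM KPO4; cpd 10 min 37C; NADPH regen, 60 min 37C; stop/detect with P450 Glo-Buffer 20 min; luminescence. Norm. to 57uM sulphaphenazole as full inhibition.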

[13] = molecular target: Cytochrome P450 3A4 (Homo sapiens) (UniProt P08684); test: qHTS Assay for Inhibitors and Substrates of Cytochrome P450 3A4 (AID 884); note: potency is the fitted concentration of half-maximal effect; nearly all actives have a fitted effect of over 50% in size
Sequence of Cytochrome P450 3A4 (Homo sapiens) (P08684 whole entry, looked up): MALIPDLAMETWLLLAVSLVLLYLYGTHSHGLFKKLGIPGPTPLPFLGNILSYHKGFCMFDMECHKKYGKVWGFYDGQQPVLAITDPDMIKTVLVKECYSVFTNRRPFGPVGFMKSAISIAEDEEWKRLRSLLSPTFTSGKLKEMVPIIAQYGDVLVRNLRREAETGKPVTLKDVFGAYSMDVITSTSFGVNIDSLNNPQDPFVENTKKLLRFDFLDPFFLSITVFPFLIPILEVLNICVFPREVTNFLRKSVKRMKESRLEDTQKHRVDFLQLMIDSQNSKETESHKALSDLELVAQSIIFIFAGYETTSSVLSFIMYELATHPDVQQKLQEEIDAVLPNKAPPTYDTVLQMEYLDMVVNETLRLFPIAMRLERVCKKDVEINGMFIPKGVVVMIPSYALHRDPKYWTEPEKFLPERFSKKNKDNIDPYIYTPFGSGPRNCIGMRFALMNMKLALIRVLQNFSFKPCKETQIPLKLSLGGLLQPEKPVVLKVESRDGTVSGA
Outline: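 Luminescent readout of luciferin produced by CYP3A4 (20 nM) dealkylation of Luciferin-PPXE, 25 uM (its KM). NADPH-driven reaction ran 60 min at RT after 10 min compound preincubation; data scaled to 57 uM ketoconazole as 100% inhibition.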

[14] = molecular target: Cytochrome P450 3A4 (Homo sapiens) (UniProt P08684); test: qHTS Assay for Activators of Cytochrome P450 3A4 (AID 885); note: nearly all actives have a fitted effect of over 65% in size
Outline: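 Human CYP3A4 dealkylates Luciferin-PPXE to luciferin, which luciferase detection converts to light. Substrate was at its KM (25uM), buffer 200mM KPO4, reaction 60 min at RT.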

[15] = molecular target: Rap guanine nucleotide exchange factor 4 (Homo sapiens) (UniProt Q8WZA2); test: Confirmatory qHTS for antagonist of cAMP-regulated guanine nucleotide exchange factor 4 (EPAC2) (AID 1645885); note: nearly all actives have a fitted effect of over 25% in size; note: potency is the fitted concentration of half-maximal effect
[16] = molecular target: Tumor susceptibility gene 101 protein (Homo sapiens) (UniProt Q99816); test: qHTS Assay for Iinhibitors of HIV-1 Budding by Blocking the Interaction of PTAP/TSG101: Hit Validation (AID 651600); note: nearly all actives have a fitted effect of over 70% in size; note: potency is the fitted concentration of half-maximal effect
Sequence of Tumor susceptibility gene 101 protein (Homo sapiens) (Q99816 whole entry, looked up, the tested form may be a part): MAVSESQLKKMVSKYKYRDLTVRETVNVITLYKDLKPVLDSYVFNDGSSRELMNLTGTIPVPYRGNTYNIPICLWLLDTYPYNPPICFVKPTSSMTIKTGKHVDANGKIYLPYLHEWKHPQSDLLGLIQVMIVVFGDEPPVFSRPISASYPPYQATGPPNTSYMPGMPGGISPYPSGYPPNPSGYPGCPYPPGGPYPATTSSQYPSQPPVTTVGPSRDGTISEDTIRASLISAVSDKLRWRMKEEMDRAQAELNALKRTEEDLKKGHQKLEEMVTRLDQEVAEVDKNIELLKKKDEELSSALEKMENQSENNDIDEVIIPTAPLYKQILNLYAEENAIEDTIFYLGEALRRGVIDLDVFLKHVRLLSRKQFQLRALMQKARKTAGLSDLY
Outline: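 FITC-PTAP peptide (50 nM final) binding to Tsg101 binding domain (10 uM final) was measured by polarization after 20 min at r.t. with compounds, in 10 mM HEPES pH 7.5 buffer with 0.15 M NaCl and 0.01% Tween 20.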

[17] = molecular target: Rap guanine nucleotide exchange factor 3 (Homo sapiens) (UniProt O95398); test: Counterscreen qHTS for agonist of cAMP-regulated guanine nucleotide exchange factor 3 (EPAC1) (AID 1645889); note: nearly all actives have a fitted effect of over 40% in size; note: potency is the fitted concentration of half-maximal effect; for activation: % of control where 0% means no effect
Outline: as §1

[18] = molecular target: Glucocorticoid receptor (Homo sapiens) (UniProt P04150); test: GR-GFP Redistribution (AID 450;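 active = compounds whose dose series gives a full or clear partial fitted curve of increased nuclear translocation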; note: potency is the fitted concentration of half-maximal effect); details: U2OS GR-GFP nuclear translocation, laser cytometry, 2 h
[19] = molecular target: Cytochrome P450 2C19 (Homo sapiens) (UniProt P33261); test: qHTS Assay for Inhibitors and Substrates of Cytochrome P450 2C19 (AID 899); note: potency is the fitted concentration of half-maximal effect; nearly all actives have a fitted effect of over 60% in size
Outline: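 Luminescent read-out of luciferin formed from Luciferin-H EGE (10uM, equal to KM). Enzyme 5nM in 50mM KPO4; compound added, 10 min at 37C, then NADPH regenerating system for 60 min at 37C. Full inhibition defined by 57uM ketoconazole.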

[20] = Confirmation and Secondary Assay for Modulators of Hemoglobin Beta Chain Splicing at IVS2 654 locus (AID 910);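 note: HeLa cells stably carrying EGFP split by mutant beta-globin IVS2-654 intron; % of control where 0% means no effect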
Outline: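 HeLa cells stably expressing EGFP interrupted by β-globin IVS2-654 intron, seeded overnight in Opti-MEM/2% FCS, then treated 2 days at 37 °C. Restored splicing read as total peak GFP intensity per well by laser scanning cytometry (488 nm excitation, 500–520 nm emission); 500 nM antisense PNA as control.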

[21] = Confirmation and Secondary Assay for Modulators of Hemoglobin Beta Chain Splicing at IVS2 705 locus (AID 930);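 note: HeLa cells stably expressing the EGFP-705 splicing reporter; GFP fluorescence per well restored by corrected splicing of the IVS2-705 intron in EGFP; % of control where 0% means no effect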
Outline: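 Stable HeLa line with EGFP disrupted by mutant beta-globin intron 2 (705). Overnight attachment, then 2 days of compound at 37C, 5% CO2. Signal: peak GFP intensity summed over objects 5-250 µm.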

[22] = molecular target: Dual specificity protein kinase CLK4 (Homo sapiens) (UniProt Q9HAZ1); test: qHTS Assay for Inhibitors of CDC-like Kinase 4 (ADP-FP Assay) (AID 1795);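 note: recombinant human CLK4 phosphorylating RS repeat peptide at 1 µM ATP; % is set by controls: 0 for no effect and ±100 for the full control effect; nearly all actives have a fitted effect of over 60% in size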
Outline: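 Kinase activity was measured as ADP production using Transcreener orange tracer (4 nM) and ADP antibody (1 ug/mL) fluorescence polarization, with ADP calculated from a calibration curve. The 1 h reaction contained 6.25 nM Clk4, 1 uM ATP and 100 uM RS peptide at pH 7.5 with Mg2+.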

[23] = molecular target: Ubiquitin carboxyl-terminal hydrolase 1 (Homo sapiens) (UniProt O94782); test: Inhibitors of USP1/UAF1: Pilot qHTS (AID 504865);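 note: rhodamine fluorescence freed from ubiquitin-rhodamine substrate followed over time; top concentration of the series differs between compounds; % is set by controls: 0 for no effect and ±100 for the full control effect; nearly all actives have a fitted effect of over 35% in size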
Outline: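 Deubiquitinase activity followed as kinetic rhodamine fluorescence release from 150 nM Ub-Rho. 1 nM USP1/UAF1 with compound, after 15 min room-temperature preincubation, in HEPES pH 7.8 buffer containing TCEP, EDTA, BSA and Tween-20.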

[24] = molecular target: DNA dC->dU-editing enzyme APOBEC-3G (Homo sapiens) (UniProt Q9HC16); test: qHTS for inhibitors of Vif-A3G interactions: Validation (AID 588379); note: 0% is about no effect
Sequence of DNA dC->dU-editing enzyme APOBEC-3G (Homo sapiens) (Q9HC16 whole entry, looked up): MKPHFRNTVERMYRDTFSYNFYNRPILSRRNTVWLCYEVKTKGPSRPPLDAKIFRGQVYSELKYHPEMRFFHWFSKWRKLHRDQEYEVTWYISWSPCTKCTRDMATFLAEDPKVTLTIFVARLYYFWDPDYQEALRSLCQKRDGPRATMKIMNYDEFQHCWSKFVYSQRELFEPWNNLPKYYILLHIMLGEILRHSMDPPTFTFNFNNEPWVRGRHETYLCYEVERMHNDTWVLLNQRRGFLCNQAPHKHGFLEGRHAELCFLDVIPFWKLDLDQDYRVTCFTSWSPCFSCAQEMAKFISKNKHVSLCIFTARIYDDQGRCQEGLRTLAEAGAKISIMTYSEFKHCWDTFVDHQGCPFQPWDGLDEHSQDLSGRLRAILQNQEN
Outline: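 Yellow fluorescence (Ex 488, Em 500-530) of Vif-coexpressing HeLa A3G-eYFP cells, scanned by Acumen cytometer, reports blocked A3G degradation. Cells plated at 700/well overnight at 37 deg C before compound addition, then a further overnight compound incubation at 37 deg C.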

O=C(CS(=O)(=O)c1ccccc1)c1cc2ccccc2oc1=O
inactive: Potency [1] | Potency [2] | activation [3] 8.75% [at 17.1 µM, percent relative to cAMP agonist control] | activity change, negative = inhibition [4] -20.4% [at 30.8 µM]

O=C(c1cnccn1)N1CCC[C@@]2(CCN(c3cccc(-c4ccccc4)c3)C2)C1
inactive: Potency [5] > 11.4 µM | activity change, negative = inhibition [6] -18.4% | activity change, negative = inhibition [8] 7.34% | outcome [9] | Potency [10] > 46 µM | Potency [11] | outcome [14] | Potency [1] | Potency [2] | Potency [3] | Potency [15]
active: Potency [7] 25.1 µM | Potency [12] 7.94 µM | Potency [13] 3.98 µM

Cc1nc(Nc2ccc(S(=O)(=O)N3CCCCC3C)cc2)c2nnn(Cc3ccccc3)c2n1 (stereo not given)
inactive: Potency [16] | Potency [1] | Potency [2] | Potency [3] | Potency [15] | Potency [17]

C=C(C)Cn1c(C)cc(C)c(S(=O)(=O)c2ccc(C)cc2)c1=O
inactive: Potency [1] | Potency [2] | Potency [3] | Potency [4]

CC(=O)c1ccc(N2CCN(C(=O)c3cc(-c4cccnc4)nc4ccc(Br)cc34)CC2)cc1
inactive: Potency [1] | Potency [2] | Potency [3] | Potency [4]

CCOC(=O)C(C)Sc1ncnc2c1nnn2-c1ccc(F)cc1 (stereo not given)
inactive: Potency [1] | Potency [2] | activation [3] 3.03% [at 17.1 µM, percent relative to cAMP agonist control] | activity change, negative = inhibition [4] -4.79% [at 30.8 µM]

O=c1cnc2cnc(Oc3ccccc3)nc2n1Cc1cccs1
active: Potency [7] 7.94 µM | Potency [19] 1.26 µM | Potency [15] 15.6 µM
inactive: Potency [5] > 11.4 µM | activity change, negative = inhibition [8] -1.41% | outcome [9] | Potency [18] > 9.22 µM | Potency [10] > 46 µM | Potency [11] | outcome [14] | Potency [1] | Potency [2] | Potency [3]

CN1CCN(c2ncc3nc(CCc4ccccc4)c(=O)n(Cc4cccs4)c3n2)CC1
inactive: Potency [5] > 11.4 µM | activity change, negative = inhibition [6] -5.44% | activity change, negative = inhibition [8] 4.5% | outcome [9] | Potency [10] > 46 µM | Potency [11] | outcome [14] | Potency [1] | Potency [2] | Potency [3] | Potency [15]
active: Potency [7] 15.8 µM

O=c1cnc2cnc(OCc3ccccc3)nc2n1CCc1ccccc1
active: Potency [15] 31.2 µM
inactive: activity change, negative = inhibition [6] -5.47% | activity change, negative = inhibition [8] -27.9% | outcome [9] | Potency [10] > 46 µM | Potency [1] | Potency [2] | Potency [3]

COC(=O)[C@@]1(C)CCC[C@@]2(C)c3ccc(O)c(C(C)C)c3CCC21 (stereo not given in full)
inactive: outcome [14] | Potency [20] | Potency [21] | Potency [1] | Potency [2] | Potency [3] | Potency [15]
active: Potency [13] 31.6 µM

Oc1ccc(/C=N/Nc2ncnc3nc[nH]c23)cc1
inactive: Potency [1] | Potency [2] | activation [3] -0.35% [at 17.1 µM, percent relative to cAMP agonist control] | activity change, negative = inhibition [4] 4.9% [at 30.8 µM]

COc1ccc(CNc2nc(-c3cccnc3)nc3ccccc23)c(OC)c1
inactive: Potency [5] > 11.4 µM | activity change, negative = inhibition [6] -16.7% | activity change, negative = inhibition [8] 6.84% | outcome [9] | Potency [18] > 46 µM | Potency [11] | Potency [22] | Potency [23] | Potency [1] | Potency [2] | Potency [3] | Potency [15]

C=C1CCC(O)C/C1=C\C=C1/CCCC2(C)C1CCC2C(C)CCCC(C)C (stereo not given)
inactive: outcome [24] | Potency [2] | Potency [3]
active: Potency [1] 55.9 µM | Potency [15] 39.3 µM

CC(=O)Nc1ccc(N2C(=O)c3cccc4c(O)ccc(c34)C2=O)cc1
active: Potency [16] 2.31 µM | Potency [2] 79.4 µM | Potency [3] 112 µM | Potency [17] 39.8 µM
inactive: Potency [1] | Potency [15]

CCN(CC)c1ccc2cc(-c3nnc(-c4cccc(Cl)c4)o3)c(=O)oc2c1
inactive: Potency [1] | Potency [4]
active: Potency [2] 44.7 µM | Potency [3] 35.5 µM

COc1ccc(C(C#N)N2CCC(c3ccccc3)=N2)cc1OC (stereo not given)
inactive: Potency [1] | Potency [2] | Potency [3] | Potency [4]

Cc1cnc(C(=O)OCC(=O)Nc2ccc(Oc3ccccc3)cc2)cn1
inactive: Potency [1] | Potency [2] | Potency [3] | Potency [4]

CCOC(=O)c1c(NC(=O)CSc2nc3ccc(C)cc3[nH]2)sc2c1CC(C)(C)NC2(C)C
inactive: Potency [1] | Potency [2] | Potency [3] | Potency [4]
